Bioassay records: PubChem, National Center for Advancing Translational Sciences (NCATS)
SNCA expr inhib: inhibitors of alpha-synuclein (SNCA) gene expression; HEK-293 SNCA-luciferase knock-in, luminescence, 24 h; Potency, µM (series often up to 57.2 µM), for the others: at the top dose activity change, negative = inhibition, usual class: inhibitors; hit rate 0.17% among 140,000;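 note: potency is the fitted concentration of half-maximal effect; plate controls were DMSO cells for no effect and cell-free wells for full effect; nearly all actives have a fitted effect of over 45% in size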
KDM5B inhibitor: blocks human KDM5B histone demethylase activity; Q9UGL1; KDM5B demethylase, FDH-coupled NADH fluorescence (FDH is formaldehyde dehydrogenase); Potency, µM (doses to about 57.7 µM), most hits filed as inhibitors; hit rate 2.6% among 220,000; note: potency is the fitted concentration of half-maximal effect; 0% is about no effect; nearly all actives have a fitted effect of over 70% in size
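Compound dilutions met 200 nM (final) KDM5BΔAP for 10 min at room temperature before substrate addition. The substrate mix held 12.5 µM H3K4me3 with cofactors 25 µM α-ketoglutarate and 50 µM Fe²⁺. NADH signal gain over 30 min defined activity.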
IP6K1 inhibitor: blocks human inositol hexakisphosphate kinase 1; AID 1645851; IP6K1 kinase, ADP-Glo luminescence, 2 h; hits give low values; activity change, % (series mostly up to about 58 µM); hit rate 0.81% among 140,000; Q92551; in the data active = activity change below about -25%; note: % is set by controls: 0 for no effect and ±100 for the full control effect
Target sequence (Q92551 whole entry, looked up): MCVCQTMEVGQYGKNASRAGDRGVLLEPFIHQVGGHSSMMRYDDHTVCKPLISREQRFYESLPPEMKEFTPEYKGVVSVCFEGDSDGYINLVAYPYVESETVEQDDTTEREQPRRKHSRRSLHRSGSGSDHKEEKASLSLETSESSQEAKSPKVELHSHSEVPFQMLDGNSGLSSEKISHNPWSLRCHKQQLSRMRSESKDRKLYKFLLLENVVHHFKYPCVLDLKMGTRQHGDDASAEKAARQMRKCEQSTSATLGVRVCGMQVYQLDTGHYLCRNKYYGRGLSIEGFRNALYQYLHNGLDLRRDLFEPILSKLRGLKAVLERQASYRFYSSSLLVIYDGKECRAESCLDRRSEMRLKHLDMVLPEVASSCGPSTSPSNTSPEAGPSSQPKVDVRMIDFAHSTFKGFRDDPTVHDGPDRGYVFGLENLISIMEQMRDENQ
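ADP-Glo luminescence measures ADP made by human IP6K1 during a 2 h RT reaction with ATP/IP6 (mix at 1.3 mM/130 uM); top library doses 57.5 and 19.1 uM final.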
HEK293 viab: cell viability loss counter-screen; HEK-293-SNCA-luc viability, GF-AFC fluorescence, 24 h; Potency, µM (top dose mostly 57.1 µM), without a hit: top-dose activity change, negative = cytotoxicity, usual class: cytotoxic; hit rate 0.12% among 150,000; AID 1671193;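 note: potency is the fitted concentration of half-maximal effect; 0% = DMSO-treated cells and -100% = medium-only wells without cells; nearly all actives have a fitted effect of over 30% in size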
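Cytotoxicity counterscreen: after 24 h compound treatment of genome-edited SNCA-luciferase HEK-293 cells, live-cell protease substrate GF-AFC read by fluorescence after 30 min; activity scaled between DMSO (0%) and medium-only (-100%), curves Hill-fitted.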
* hit, by the source's call; i = inactive; ? = inconclusive; . = no result shown; [ ] = remark or other dose. An excerpt weighted towards active compounds, which were near 2.9% of everything screened. Unless noted, calls come from the whole dose curve; as a rule, active = well fitted curve in the direction sought with a large enough effect; inconclusive = small, poorly fitted or top-dose-only effect, or another doubt; inactive = no such curve, though single readings can be large; an effect the other way counts as inactive or inconclusive.

SMILES	SNCA expr inhib	KDM5B inhibitor	IP6K1 inhibitor	HEK293 viab
CCOC(=O)C1(Cc2ccc(F)cc2F)CCCN(C(=O)c2c(C)nc3ncccn23)C1 (centres undefined)	7%	32µM*	-6	4%
CN(CC(=O)Nc1ccccc1Cl)C(=O)CSc1ncnc2scc(-c3ccccc3)c12	.	i	.	.
O=c1[nH]c(C2CCCN(Cc3ccccn3)C2)nn1-c1ccccc1 (centres undefined)	?	22µM*	30	-29%[87.6 µM]
Cc1cc(C)c([S+](=O)([O-])c2nnn3c2nc(NC2CC2)c2ccccc23)c(C)c1	4%	i	13	-2%
CCN(CC)c1cc(CCC(=O)NCc2cc(OC)ccc2OC)ccn1	-2%	14µM*	0	1%
CCCNC(=O)CCC(=O)N1CCCn2nc(-c3cn(C)c4ccccc34)cc21	.	i	.	.
CCOCC(=O)Nc1nn(-c2ccc(F)cc2)c2cccc(N3CCOC3=O)c12	40%	25µM*	3	2%
Clc1ccccc1Nc1cnc2ccc(N3CCOCC3)nn12	-26%[87.6 µM]	32µM*	3	-1%[87.6 µM]
CN(c1ccccc1)c1ccc2nnc(-c3cc(C(=O)NCc4cccnc4)ccn3)n2n1	-4%[87.6 µM]	35µM*	-7	-8%[87.6 µM]
O=C(/C=C/c1cccnc1)Nc1ccc(SC2CCCC2)cc1	.	i	.	.
CC(C)S(=O)(=O)NCC(=O)N1CCCCCNC(=O)CC1c1ccccc1 (centres undefined)	7%	i	-12	1%
Cc1ccc(-c2cc(=O)c3cc(F)ccc3o2)cc1	.	i	.	.
CC1(COc2cccnc2)COc2ccc(C(=O)NC3CCC(O)CC3)cc2N1 (centres undefined)	-25%[87.6 µM]	35µM*	-2	3%[87.6 µM]
COc1cc(F)cc(-c2ncc3c(n2)OCCN(c2cccc(C(F)(F)F)c2)C3=O)c1	31%[87.6 µM]	i	28	-12%[87.6 µM]
COCCNC(=O)C[C@@H]1c2nc(-c3ccccc3)sc2C[C@@H]2[C@](C)(CO)[C@H](O)CC[C@]21C	1%	28µM*	-13	4%
Cn1cccc1CN[C@H]1[C@H](O)[C@@H](N2CCCC2)[C@@H]2OC[C@H]1O2	14%[87.6 µM]	25µM*	1	4%[87.6 µM]
Cc1cc2cc(-c3c(C)noc3C)nc(-c3ccccc3)c2o1	-8%[87.6 µM]	?	2	2%[87.6 µM]
Cn1c(CNC(=O)c2cc3c(s2)CN(C2CC2)C3)nc2ccccc21	13%	13µM*	9	5%
COC(=O)C1=C(C)N(C)C(=O)N(C)C1c1cc(Br)ccc1F (centres undefined)	.	i	.	.
COC(=O)[C@H](NC(=O)[C@@]1(O)C[C@@H](O)[C@H](O)[C@@H](NC(=O)CC2(CC(=O)O)CCCC2)C1)C(C)C	-1%	i	3	-10%
CN(C)C[C@@H]1CN(c2ncccn2)C[C@H]1NC(=O)NCc1ccco1	-5%	?	-1	12%
COc1ccc2c(c1)OCC(CNC(=O)c1ccc(C(C)C)n(C)c1=O)C2 (centres undefined)	-1%	?	3	-3%
COCCN1C(=O)CS(=O)C12CCN(C(=O)c1cccc3[nH]ccc13)CC2 (centres undefined)	14%	28µM*	8	8%
Cc1ccsc1C(=O)NC1CCc2nn(CC3CC3)c(=O)n2CC1 (centres undefined)	6%	i	-6	-1%
COc1ccc(CCNC(=O)c2noc(-c3ccc[nH]c3=O)n2)cc1OC	2%	32µM*	0	2%
SMILES	SNCA expr inhib	KDM5B inhibitor	IP6K1 inhibitor	HEK293 viab
O=C(NCCc1csc(-c2cccnc2)n1)C1NCCc2[nH]cnc21 (centres undefined)	-14%	13µM*	-5	1%
Cc1cccc(-c2cccc(CN3CCCC(C(=O)N4CCN(C)CC4)C3)c2)c1 (centres undefined)	36%	.	3	2%
Cc1cncc(NC(=O)CC2COc3ccc(C(=O)N(C)C)cc3N2C)c1 (centres undefined)	-21%	i	0	-9%
COc1ccc(CN2CCC[C@H]2c2nc(-c3cncnc3N)no2)c(O)c1	11%[87.6 µM]	32µM*	-3	-5%[87.6 µM]
CC1(C(=O)NCC2CCCO2)COCc2cnc(Nc3ccccc3)nc21 (centres undefined)	-9%[87.6 µM]	i	-2	5%[87.6 µM]
CN1CCCC1CCNc1nccc(-c2cnn(-c3ccc(F)cc3)c2)n1 (centres undefined)	10%	28µM*	5	3%
CC(C)NC(=O)N1CCNc2cnc(Nc3cccc(F)c3)nc2C1	17%[87.6 µM]	32µM*	8	-3%[87.6 µM]
c1ccc(-c2cc3c(ccn3Cc3ccncc3)c(N3CCOCC3)n2)cc1	?	7.9µM*	-8	-6%[87.6 µM]
CN(C)c1ccc(CNC2(Cc3cc(-c4ccc(F)cc4)on3)COC2)cc1	0%[87.6 µM]	i	4	-3%[87.6 µM]
CCC1CCCCN1S(=O)(=O)c1ccc(NC(=O)c2cc(=O)c3cc(C)cc(C)c3o2)cc1 (centres undefined)	.	i	.	.
COC1CCN(C(=O)Cc2c[nH]c3ncc(-c4cccnc4)cc23)CC1	5%[87.6 µM]	i	-11	-14%[87.6 µM]
O=C(NC[C@H]1OC[C@@H](NCc2ncc[nH]2)[C@@H]1O)c1cccs1	6%[87.6 µM]	i	3	-2%[87.6 µM]
O=C(c1ccccc1F)N1CCN(C(=O)c2nnn3c2COC(c2ccccc2)C3)CC1 (centres undefined)	?	i	2	-5%
CC(C)NC(=O)c1nc(-c2ccc(Cl)cc2)c2ccccn12	6%	89µM*	-20	8%
Cc1cc(C)c(CNC(=O)c2cc(-c3ccccc3O)cc3c2OCCN3C(C)C)c(=O)[nH]1	-18%	25µM*	-7	-5%
O=C(O)c1cnc(NCc2cccnc2)nc1-c1ccc(Cl)cc1	3%	32µM*	-11	3%
O=C(c1ccccc1)N1CCCn2cc(-c3ccc4c(c3)OCO4)nc21	77%	?	-6	?
CCc1ccccc1-n1nc(-c2c(C)nc3scc(CC(=O)NCCOC)n3c2=O)cc1C	-9%	?	1	-1%
CN(C)C(=O)c1cc2cccnn2n1	21%[87.6 µM]	32µM*	1	2%[87.6 µM]
O=S1(=O)CCN(Cc2cc(NCC3CCOCC3)c3[nH]c(-c4ccccc4)cc3c2)CC1	.	.	-18	-14%
Cc1nc(Nc2n[nH]c3c2CN(C(=O)N[C@H](CN(C)C)c2ccccc2)C3(C)C)c2sccc2n1	0.015µM*	.	28	?
CCO[C@H]1CN(C(=O)c2nc3ccccc3[nH]c2=O)C[C@@H]1O	9%	25µM*	32	-9%
Cc1ccc(OCc2nc(-c3ccc(C(=O)NCc4ccc(OC(C)C)cc4)cc3)oc2C)cc1	-24%	?	-11	-3%
O=C(NCCN1CCCCC1)c1ccc(-c2ccc(N3CCSCC3)nc2)cc1	59%	28µM*	-1	3%
O=C(NC1CCCc2c1[nH]c1ccccc21)c1n[nH]c2c1CCCC2 (centres undefined)	30%	14µM*	-13	-18%
CCOCC1(C)COc2ccc(C(=O)NCCc3ccccc3)cc2N1 (centres undefined)	71%[87.6 µM]	40µM*	-10	7%[87.6 µM]
COc1ccc(-c2ccnc(N[C@H]3CO[C@H]4[C@@H]3OC[C@H]4OCC(N)=O)n2)cc1	14%[87.6 µM]	32µM*	1	0%[87.6 µM]
CCCCCOc1ccccc1C(=O)NCCCCCC(=O)O	.	i	.	.
O=C(c1ccc2c(c1)OCO2)N1CCC2(CC(c3cccc(C(F)(F)F)c3)=NO2)C1 (centres undefined)	-14%	?	8	-20%
COc1ccc(CC(=O)n2nc(C)c(S(=O)(=O)N3CCc4ccccc4C3)c2C)cc1	.	i	.	.
